Here are results for one sequence from article PMC7862700, “An all-to-all approach to the identification of sequence-specific readers for epigenetic DNA modifications on cytosine”.

Common to all, as to assay: DAPPL (digital affinity profiling via proximity ligation, sequencing); 10 mM Tris-HCl pH 7.5, 50 mM NaCl, 1 mM DTT, 4% glycerol, room temperature, 30 min; GST-TFs on glutathione beads, 16-mer random dsDNA library, 0.1% formaldehyde crosslink after washing; high values mean tight binding
Common to all, as to details: protein: recombinant; tags: N-terminal GST; dsDNA, one strand shown

For test [1], the target named is T1, ELK1 (Homo sapiens, UniProt P19419 1-428).
T1 sequence: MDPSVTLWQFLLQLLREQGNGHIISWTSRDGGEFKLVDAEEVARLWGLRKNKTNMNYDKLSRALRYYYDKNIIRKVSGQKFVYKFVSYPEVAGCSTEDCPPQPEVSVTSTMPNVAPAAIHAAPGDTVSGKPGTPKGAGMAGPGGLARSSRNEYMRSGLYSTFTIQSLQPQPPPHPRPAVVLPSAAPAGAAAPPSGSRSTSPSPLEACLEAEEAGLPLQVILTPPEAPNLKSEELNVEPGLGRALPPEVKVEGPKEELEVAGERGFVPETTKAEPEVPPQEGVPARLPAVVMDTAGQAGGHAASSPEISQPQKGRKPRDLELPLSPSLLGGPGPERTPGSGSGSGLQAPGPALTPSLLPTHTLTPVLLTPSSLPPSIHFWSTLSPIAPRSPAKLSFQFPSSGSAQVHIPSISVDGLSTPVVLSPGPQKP
The method in brief: (§1)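 A tag-only sample was pooled with DNA-barcoded human transcription factors that had been expressed in yeast as GST fusions and captured on glutathione beads. The pools were incubated for 30 min at room temperature with 200 nmole of a random double-stranded 16-mer DNA library in Tris/NaCl/DTT/glycerol buffer, then washed, crosslinked with 0.1% formaldehyde, proximity-ligated (BsaI/T4 ligase, 1 h, 37 °C), PCR-amplified and sequenced on an Illumina NextSeq500. Binding signal is each hexamer's read frequency for a factor divided by its frequency for the tag-only sample.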

The target of test [2] is T2, GABPA (Homo sapiens, UniProt Q06546 1-454).
T2 sequence: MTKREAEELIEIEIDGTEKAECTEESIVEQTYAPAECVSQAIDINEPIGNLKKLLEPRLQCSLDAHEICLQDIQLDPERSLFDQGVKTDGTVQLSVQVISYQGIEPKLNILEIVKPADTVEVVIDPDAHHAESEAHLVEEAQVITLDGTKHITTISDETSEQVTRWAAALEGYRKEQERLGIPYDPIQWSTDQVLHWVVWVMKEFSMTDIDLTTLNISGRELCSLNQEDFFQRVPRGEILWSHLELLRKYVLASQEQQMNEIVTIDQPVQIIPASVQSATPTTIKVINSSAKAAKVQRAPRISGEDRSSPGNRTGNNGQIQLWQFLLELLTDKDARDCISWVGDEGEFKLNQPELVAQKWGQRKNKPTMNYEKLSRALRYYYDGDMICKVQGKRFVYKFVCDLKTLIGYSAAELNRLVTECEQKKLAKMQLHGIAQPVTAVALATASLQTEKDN
In short, it runs like this: as §1

Test [3] deals with T3, ERG (Homo sapiens, UniProt P11308 1-479).
T3 sequence: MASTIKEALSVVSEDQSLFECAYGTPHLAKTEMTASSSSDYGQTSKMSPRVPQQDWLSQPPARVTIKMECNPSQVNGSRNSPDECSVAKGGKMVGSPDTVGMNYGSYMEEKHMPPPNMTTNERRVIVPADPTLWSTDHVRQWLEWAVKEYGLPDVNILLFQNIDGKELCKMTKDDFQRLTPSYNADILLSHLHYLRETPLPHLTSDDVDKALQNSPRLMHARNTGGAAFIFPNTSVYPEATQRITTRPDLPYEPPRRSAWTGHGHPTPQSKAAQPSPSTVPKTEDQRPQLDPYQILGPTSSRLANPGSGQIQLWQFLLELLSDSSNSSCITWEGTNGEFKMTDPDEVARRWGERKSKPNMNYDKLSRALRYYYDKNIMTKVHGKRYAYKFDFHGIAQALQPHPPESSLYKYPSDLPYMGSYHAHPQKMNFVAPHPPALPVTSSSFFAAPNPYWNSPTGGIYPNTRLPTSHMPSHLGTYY
In short, it runs like this: as §1

For test [4], the target named is ELF1 (Homo sapiens, UniProt P32519 1-619). In short, it runs like this: as §1
The target in test [5] is T4, EHF (Homo sapiens, UniProt Q9NZC4 1-300).
T4 sequence: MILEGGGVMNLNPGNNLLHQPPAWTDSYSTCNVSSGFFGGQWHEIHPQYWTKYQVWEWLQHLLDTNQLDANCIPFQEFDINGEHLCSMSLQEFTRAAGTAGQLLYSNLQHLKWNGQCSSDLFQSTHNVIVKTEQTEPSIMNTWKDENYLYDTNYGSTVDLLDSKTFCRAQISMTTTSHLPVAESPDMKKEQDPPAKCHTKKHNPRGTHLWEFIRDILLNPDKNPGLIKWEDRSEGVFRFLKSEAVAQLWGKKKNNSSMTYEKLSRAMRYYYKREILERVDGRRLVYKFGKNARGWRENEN
The method in brief:
as §1

Test [6] has as its target T5, ELK3 (Homo sapiens, UniProt P41970 1-407).
T5 sequence: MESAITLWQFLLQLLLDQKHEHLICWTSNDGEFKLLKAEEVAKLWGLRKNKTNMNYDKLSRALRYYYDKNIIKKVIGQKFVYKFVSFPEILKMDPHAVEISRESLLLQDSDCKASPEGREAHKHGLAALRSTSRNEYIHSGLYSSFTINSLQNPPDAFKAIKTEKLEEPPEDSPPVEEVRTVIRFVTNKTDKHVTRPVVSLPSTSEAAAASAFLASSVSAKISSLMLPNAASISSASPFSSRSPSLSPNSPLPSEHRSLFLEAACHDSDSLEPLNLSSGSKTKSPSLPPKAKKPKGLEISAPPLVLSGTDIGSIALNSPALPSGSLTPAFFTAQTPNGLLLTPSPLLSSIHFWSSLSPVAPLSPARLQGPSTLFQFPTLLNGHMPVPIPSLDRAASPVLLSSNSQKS
In short, it runs like this:
as §1

The target of test [7] is ETV5 (Homo sapiens, UniProt P41161 1-510). In short, it runs like this:
as §1

Test [8] addresses T6, SPIC (Homo sapiens, UniProt Q8N5J4 1-248).
T6 sequence: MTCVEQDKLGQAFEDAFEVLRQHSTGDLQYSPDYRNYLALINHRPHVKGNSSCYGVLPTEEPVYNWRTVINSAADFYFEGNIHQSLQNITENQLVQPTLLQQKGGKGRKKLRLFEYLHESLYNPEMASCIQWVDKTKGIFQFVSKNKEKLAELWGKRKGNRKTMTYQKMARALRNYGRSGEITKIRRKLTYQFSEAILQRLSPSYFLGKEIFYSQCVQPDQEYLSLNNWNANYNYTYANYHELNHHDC
In short, it runs like this:
as §1

Test [9] deals with ELF4 (Homo sapiens, UniProt Q99607 1-663). In short, it runs like this:
as §1

Sequence of ELF1 (P32519 whole entry): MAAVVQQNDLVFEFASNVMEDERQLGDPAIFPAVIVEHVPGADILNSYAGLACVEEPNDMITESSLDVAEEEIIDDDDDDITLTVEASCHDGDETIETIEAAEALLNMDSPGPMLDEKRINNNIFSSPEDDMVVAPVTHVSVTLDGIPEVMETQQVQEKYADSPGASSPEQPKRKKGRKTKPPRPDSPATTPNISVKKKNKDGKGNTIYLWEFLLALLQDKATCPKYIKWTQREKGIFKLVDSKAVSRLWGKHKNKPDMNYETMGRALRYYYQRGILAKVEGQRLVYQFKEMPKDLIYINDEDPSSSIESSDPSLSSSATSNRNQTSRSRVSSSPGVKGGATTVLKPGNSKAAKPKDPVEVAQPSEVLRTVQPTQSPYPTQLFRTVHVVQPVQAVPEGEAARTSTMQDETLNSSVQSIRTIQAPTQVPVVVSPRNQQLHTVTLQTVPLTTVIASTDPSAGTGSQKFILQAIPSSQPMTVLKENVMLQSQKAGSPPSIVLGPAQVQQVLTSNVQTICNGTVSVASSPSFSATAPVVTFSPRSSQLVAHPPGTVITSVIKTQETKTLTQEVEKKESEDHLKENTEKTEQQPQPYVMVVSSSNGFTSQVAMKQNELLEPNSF
Sequence of ETV5 (P41161 whole entry): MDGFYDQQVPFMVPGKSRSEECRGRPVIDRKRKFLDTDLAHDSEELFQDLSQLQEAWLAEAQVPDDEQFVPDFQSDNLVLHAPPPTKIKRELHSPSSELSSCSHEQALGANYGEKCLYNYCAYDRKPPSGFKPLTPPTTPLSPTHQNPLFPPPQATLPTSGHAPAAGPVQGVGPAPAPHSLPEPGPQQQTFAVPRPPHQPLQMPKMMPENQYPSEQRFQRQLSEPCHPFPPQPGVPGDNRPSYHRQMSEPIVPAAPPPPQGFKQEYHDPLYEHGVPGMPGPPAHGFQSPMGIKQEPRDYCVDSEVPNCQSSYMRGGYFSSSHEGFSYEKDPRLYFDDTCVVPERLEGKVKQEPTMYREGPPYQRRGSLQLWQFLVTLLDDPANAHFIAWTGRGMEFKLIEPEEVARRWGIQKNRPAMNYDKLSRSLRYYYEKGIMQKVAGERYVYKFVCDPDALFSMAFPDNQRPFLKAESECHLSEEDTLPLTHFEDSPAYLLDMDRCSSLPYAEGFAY
Sequence of ELF4 (Q99607 whole entry): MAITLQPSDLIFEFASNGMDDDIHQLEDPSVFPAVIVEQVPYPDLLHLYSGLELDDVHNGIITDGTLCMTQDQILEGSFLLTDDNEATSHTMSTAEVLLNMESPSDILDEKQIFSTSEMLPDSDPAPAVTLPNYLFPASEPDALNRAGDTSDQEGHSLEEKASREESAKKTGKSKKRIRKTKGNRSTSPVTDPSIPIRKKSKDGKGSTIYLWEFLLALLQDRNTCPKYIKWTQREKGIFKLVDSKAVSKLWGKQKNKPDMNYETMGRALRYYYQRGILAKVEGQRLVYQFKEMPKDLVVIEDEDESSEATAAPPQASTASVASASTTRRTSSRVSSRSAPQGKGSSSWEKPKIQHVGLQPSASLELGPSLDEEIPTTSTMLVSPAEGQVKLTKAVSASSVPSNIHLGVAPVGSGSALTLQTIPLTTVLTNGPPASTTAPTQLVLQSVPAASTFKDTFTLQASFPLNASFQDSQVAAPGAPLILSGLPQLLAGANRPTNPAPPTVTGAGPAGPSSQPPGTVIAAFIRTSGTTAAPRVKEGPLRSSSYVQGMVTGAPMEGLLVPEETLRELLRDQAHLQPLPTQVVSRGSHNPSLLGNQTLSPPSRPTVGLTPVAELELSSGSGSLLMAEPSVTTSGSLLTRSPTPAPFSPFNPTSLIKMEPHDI

On to GTGCAT, for which the binding signal is 1.05 fold enrichment (6-mer frequency, TF over GST control) in [1]; 1.1 fold enrichment (6-mer frequency, TF over GST control) in test [2]; 1.06 fold enrichment (6-mer frequency, TF over GST control) in test [3]; 1.01 fold enrichment (6-mer frequency, TF over GST control) in test [4]; 1.07 fold enrichment (6-mer frequency, TF over GST control) in test [5]; 1.16 fold enrichment (6-mer frequency, TF over GST control) in test [6]. In addition, the binding signal in test [7] is 1.13 fold enrichment (6-mer frequency, TF over GST control); in test [8] it was 1.28 fold enrichment (6-mer frequency, TF over GST control); in test [9], 1.08 fold enrichment (6-mer frequency, TF over GST control).
